In all, about 290,000 compounds went through this assay and about 3,000 (1%) were called active. This excerpt belongs to a sample that is enriched for actives. Unmarked numbers belong to inactive results. No stated cut-off is given here; in the data, active means inhibition mostly above about 36% (no sharp cut-off); inactive means mostly below about 34%.

This test in a line: NOD1 signaling inhibitors, primary screen, cell-based, luminescence, uHTS (AID 1578).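 Further: HEK-293T reporter cells stimulated with the NOD1 agonist gamma-tri-DAP.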 To be noted: NOD1-driven NF-kB luciferase reporter cells, at 4 µM, stronger effect = higher value.
For `COc1ccccc1CNC(=O)C(C)n1nc(C)n2c(cc3occc32)c1=O` (stereo not drawn), the inhibition is -26.7%.

Regarding `COc1cc(C2NC(=O)NC(C)=C2C(C)=O)ccc1O` (stereo not drawn), the inhibition is 7.8%.

As for `COc1cc(-c2nnc(SCC(=O)N(Cc3ccccc3)C(C)(C)C)o2)cc(OC)c1OC`, the inhibition is 10.5%.

In the case of `COc1cc(CNCc2ccc(OC)cc2OC)cc(OC)c1`, the inhibition is 79.5% (active).

`O=C1NC(=S)S/C1=C/c1ccc(N2CCOCC2)o1`: the inhibition is 27.5%.

With `CCn1c(C)c(C(C)=O)cc(C#N)c1=O`, the inhibition is -4.6%.

Take `Cc1ccc(C(C)NC(=S)NCc2ccc(F)cc2)cc1C` (stereo not drawn): the inhibition was -16.4%.

As for `Cc1ccc2c(c1)cc(CN(Cc1cccnc1)C(=O)NCc1ccccc1)c1nnnn12`, the inhibition was -2.2%.

`COc1cc(CN2CCN(CCOCCO)CC2)cc(OC)c1OC`: the inhibition was -4.8%.

`Cc1ccc(C)c(N2CCN(C(=O)CCS(=O)(=O)c3cccc4nonc34)CC2)c1`: the inhibition is 1.8%.

As for `Cc1cccc(C(=O)N2CCN=C2SCc2ccc([N+](=O)[O-])cc2)c1`, the inhibition is 41.9% (active).

Regarding `Cn1cc(C(=O)NS(=O)(=O)Nc2ccc(Br)cn2)c2ccccc21`, the inhibition was -29%.

Take `CCO[C@@H]1OC(C(=O)N2CCOCC2)=C[C@H](C)[C@H]1CCCO`: the inhibition was -28.1%.

Regarding `CCN(CC)C(=O)CSc1nnc([C@H](Cc2c[nH]c3ccccc23)NC(=O)OC(C)(C)C)o1`, the inhibition was -14.8%.

For `O=C(NCc1ccccc1)C1CCN(c2nc(-c3ccccc3)nc3c2CCC3)CC1`, the inhibition is 15.8%.

As to `Cc1cccc(CS(=O)(=O)c2ncc(Cl)c(C(=O)NCc3ccccc3)n2)c1`, the inhibition is 34.5%.

As to `Cc1c(C(=O)N2CCOCC2)sc(NC(=O)c2ccc([N+](=O)[O-])cc2)c1C#N`, the inhibition is -2.6%.

As for `Cc1cc(=O)[nH]c(N=N/C(=N/Nc2ccccc2C)c2ccccc2)n1`, the inhibition was 45.2%.

As for `O=c1c(Cl)c(NCCCO)cnn1-c1nc2ccccc2[nH]1`, the inhibition is 10.3%.

With `Cc1ccc(NC(=O)CCN2CCN(C)CC2)cc1`, the inhibition is 24.4%.

As for `CCOC(=O)/C(=N/Nc1ccc(Cl)cc1)S(=O)(=O)c1ccccc1`, the inhibition is -14.8%.

As for `N#C/C(=C/c1cccc([N+](=O)[O-])c1)c1nnc2n1CCCCC2`, the inhibition is -32.4%.

As to `CC(C)[C@H](NC(=O)C1CCN(S(=O)(=O)c2ccccc2)CC1)C(=O)NCc1ccccn1`, the inhibition is -25.4%.

Turning to `COc1cc(=O)[nH]c(SCC(=O)Nc2ccc3ccccc3c2)n1`, the inhibition was -28.4%.

As to `C=CCOC(=O)C1=C(C)Nc2nnnn2C1c1cc(OC)ccc1OC` (stereo not drawn), the inhibition was -1.8%.

With `O=c1cc(-c2c(F)c(F)c(F)c(F)c2F)oc2ccccc12`, the inhibition was 36.7%.

Turning to `COc1ccc(NC(=O)CN(C)C(=O)c2ccc3c(c2)S(=O)(=O)N=C2CCCCCN23)cc1`, the inhibition is -22%.

As for `Cn1cc(Br)c(C(=O)N/N=C/c2cccc(OC3CSC3)c2)n1`, the inhibition is 0.1%.

With `Cc1ccc(C(=O)Nc2ccc(CC(=O)O)cc2)o1`, the inhibition is -4.8%.

With `COc1ccc(-n2c(C)cc(/C=C3/SC(=O)N(CC(=O)N4CCOCC4)C3=O)c2C)cc1`, the inhibition is -15%.

With `Cc1ccc(OCCCCNC2CCCCC2)c(C)c1`, the inhibition is 30.3% (active).

For `Cc1ccc(-n2c([S-])c(C(=O)NC(C)c3ccccc3)[n+]3ccccc23)cc1` (stereo not drawn), the inhibition was -40.2%.

As to `COc1cccc(CN2CCNC(=O)C2CC(=O)N2CCCCO2)c1OC` (stereo not drawn), the inhibition is -10.5%.

As to `CC(CC(=O)Nc1ccc(S(=O)(=O)Nc2ncccn2)cc1)c1ccccc1` (stereo not drawn), the inhibition is -22.5%.

On to `COc1cccc(N(C(=O)c2ccco2)C(C(=O)NC2CCCC2)c2ccc(N(C)C)cc2)c1` (stereo not drawn), for which the inhibition is -6.7%.

For `COc1cc(SC)ccc1C(=O)Nc1ncc(C)s1`, the inhibition is 82.7% (active).

As to `O=C(O)c1cccc(Nc2nc3ccccc3nc2NS(=O)(=O)c2cccs2)c1`, the inhibition was -74.2%.

With `Cc1cc(SCC(N)=O)nc(SCC(=O)c2ccccc2)n1`, the inhibition is 28.1%.

`Cc1cc(NC(=O)/C=C/C(=O)N(c2ccccc2C)C(C(=O)NC2CCCC2)c2ccc(F)cc2)no1` (stereo not drawn): the inhibition was 30.5%.

As for `O=C(CCc1nc(-c2ccc(Cl)cc2)no1)NC1CCCCC1`, the inhibition was -5.8%.

For `Nc1c(N2CCN(c3ccccc3)CC2)c2ccccc2oc1=O`, the inhibition was 60.8% (active).

`Cc1cc(-c2onc3ccc(Cl)cc23)ccc1O`: the inhibition is 52.9% (active).

For `CCN(CC)c1ccc(/C=N/Nc2nc3ccccc3[nH]2)cc1`, the inhibition is 105% (active).

For the compound `CCOc1ccccc1NC(=O)c1ccc(CN2CCc3ccccc3C2)cc1`, the inhibition was 25.2%.

For the compound `Cc1nnc(NC(=O)CN2CCN(Cc3c(Cl)cccc3Cl)CC2)s1`, the inhibition is 2.8%.

On to `COc1ccc(NC(=O)CSc2nn3c(=O)c(C)nnc3s2)cc1`, for which the inhibition was -19.6%.

`CCOC(=O)C1=C(C(F)(F)F)Nc2ncnn2C1c1cc(OC)ccc1OC` (stereo not drawn): the inhibition is 10.8%.

Turning to `CCN(CC)c1ccc(/C=N/NC(=O)Nc2nonc2N)cc1`, the inhibition is 58.7% (active).

Regarding `Cc1cc(C(=O)CCl)c(C)n1-c1cccc([N+](=O)[O-])c1`, the inhibition is 77.4% (active).

As for `COc1ccc(/C=N/Nc2ncccc2[N+](=O)[O-])c(OC)c1`, the inhibition is -42.4%.

For the compound `CC(C)CC(C(=O)NC(C)(C)C)N(Cc1cccs1)C(=O)c1snc(C(N)=O)c1N` (stereo not drawn), the inhibition was -13.4%.

With `Cc1cc(-n2c(C)cc(C(=O)CSc3nc(N)cc(=O)[nH]3)c2C)no1`, the inhibition is 9.7%.

Regarding `O=C(Nc1cccc(NC(=O)c2cncc(Br)c2)c1)c1cncc(Br)c1`, the inhibition is -16.9%.

Take `CC(=O)c1cccc(NC(=O)c2ccc3c(Cl)c4c(nc3c2)CCCC4)c1`: the inhibition is -3.3%.

Regarding `CC(OC(=O)c1ccccc1O)C(=O)Nc1ccc(Cl)cn1` (stereo not drawn), the inhibition is -43.7%.

In the case of `Cc1ccc(S(=O)(=O)N2CCCN(S(=O)(=O)C3CCS(=O)(=O)C3)CC2)cc1` (stereo not drawn), the inhibition was -14.1%.

`Cc1nc(SCC(N)=O)c(C#N)c(C)c1C`: the inhibition is 5.5%.

Regarding `Cc1ccc(NC(=O)c2cc(-n3cnnc3)ccc2Cl)c(C)c1`, the inhibition is 63.4% (active).

Take `COCc1cc(=O)[nH]c(=S)[nH]1`: the inhibition is -3.8%.

As for `O=C(Nc1nc2ccccc2n1CCOc1ccccc1)c1ccco1`, the inhibition is 35.8%.

`COc1cc2c3nnc(-c4ccc(F)cc4)c-3cn(Cc3ccc(C)cc3)c2cc1OC`: the inhibition was -31.5%.

For `Cc1nnc(NC(=O)CN2CCN(Cc3ccccc3Cl)CC2)s1`, the inhibition is -8.9%.

For the compound `CCOC(=O)C1CCN(CC(O)COCc2ccccc2)CC1` (stereo not drawn), the inhibition is 34.7% (active).

As for `O=C(Nc1ncccc1Cl)c1ccccc1F`, the inhibition was -31.4%.

Regarding `C=CC(=O)NC(C)(C)Cc1ccccc1`, the inhibition was 1.5%.

Turning to `COc1ccc(CNC(=O)CN(Cc2ccc(Cl)cc2)C(=O)c2csnn2)cc1`, the inhibition is -9%.

As for `Cc1cc(C(F)(F)F)nn1CC(=O)NCc1ccco1`, the inhibition is -18%.

Take `CCC(NC(=O)c1ccccc1NC(=O)c1ccccc1)C(=O)NNC(=O)c1cccnc1` (stereo not drawn): the inhibition was -7.6%.

Regarding `O=c1cc(N2CCN(c3ccc(F)cc3)CC2)[nH]c(=O)n1Cc1ccc(F)cc1`, the inhibition was -13%.

In the case of `Cc1noc(NC(=O)c2ccc(Cl)cc2)c1Cl`, the inhibition was -33%.

Take `Cc1nc2nc[nH]n2c(=O)c1CC(=O)O`: the inhibition is 14.8%.

For `CCc1nc(C)cn1S(=O)(=O)c1ccc(Br)cc1`, the inhibition is -17.6%.

With `C/C(=N\Nc1ncc(Cl)cc1Cl)c1ccc(C#N)cc1`, the inhibition is -40.4%.

As for `Cc1ccc2nc(CNC(=O)C3CCC(=O)N(Cc4ccccc4F)C3)cn2c1` (stereo not drawn), the inhibition was -21.3%.

Consider `Cc1ccnc(N2CCN(C(=O)CSc3nc4ccccc4nc3N3CCC(C)CC3)CC2)c1`, for which the inhibition is 3.8%.

Take `CC(=O)NCC(=O)OC(C)C(=O)Nc1ccc(C(C)=O)cc1` (stereo not drawn): the inhibition is -17.4%.

As for `CCCCc1nn2c(N)c(/C=C3\C=Nc4ccccc43)c(=O)nc2s1`, the inhibition was 79.1% (active).

Take `O=C(NCc1ccncc1)c1ccc(Oc2ccccc2)cc1`: the inhibition is 18.9%.

For the compound `CCOc1ccc(NC(=O)Nc2cccc(C(=O)O)c2)cc1`, the inhibition is 97.4% (active).

As for `COc1ccc(C2C(C#N)=C(N)Oc3c2c(C)nn3-c2ccccc2)cc1Cn1nc(C)c([N+](=O)[O-])c1C` (stereo not drawn), the inhibition was 85% (active).

On to `CC1Cc2ccccc2N1C(=O)CSc1nnc2c(n1)[nH]c1ccccc12` (stereo not drawn), for which the inhibition was -0.9%.

Consider `COc1ccc(NC(=S)NCCc2c[nH]c3ccccc23)c(OC)c1`, for which the inhibition is 17.2%.

For `O=C(Nc1nnc(C(F)(F)F)s1)c1c(F)cccc1F`, the inhibition is 2%.

Consider `FC(F)(F)COc1nc(N2CCOCC2)nc(N(c2ccccc2)c2ccccc2)n1`, for which the inhibition was -30.9%.

As to `CCOC(=O)N1CCN(C(=O)CSc2ccc3nnc(-c4cccnc4)n3n2)CC1`, the inhibition was -22.3%.

As for `CC(=O)Oc1cc(OC(C)=O)c2c(=O)c(-c3ccc4c(c3)OCCCO4)c(C)oc2c1`, the inhibition was -3%.

In the case of `CN(C)c1ccc(/C=C/c2nc3ccccc3s2)cc1`, the inhibition was -3.1%.

With `O=C(NCC(=O)N(c1ccc(Cl)cc1)C(C(=O)NC1CCCC1)c1ccncc1)c1ccco1` (stereo not drawn), the inhibition was -13.1%.

Consider `CCN1CCN(S(=O)(=O)c2cc(OCC(=O)NC3CCCCC3)c(C)cc2Cl)CC1`, for which the inhibition was 26.3%.

Consider `COc1cc(/C=N/NC(=O)C(=O)NCc2cccnc2)cc(OC)c1OC`, for which the inhibition is -15.5%.

As to `CCn1c(O)c(C=Nc2ccccc2)sc1=O`, the inhibition was -27.2%.

Consider `CC1CN(C(=O)c2cc3ccccc3oc2=O)CC(C)O1` (stereo not drawn), for which the inhibition is 0.9%.

For `O=C1N=C(N2CCOCC2)S/C1=C\c1ccncc1`, the inhibition was -7.7%.

The values are drawn from PubChem BioAssay AID1578 (Sanford-Burnham Center for Chemical Genomics, 2009).
